Data: PubChem BioAssay (NCATS)
Inconclusive results are not listed. Unmarked numbers belong to inactive results. The call rests on the fitted dose curve; in most records, active means well fitted cell-killing curve with a large enough effect; inconclusive means small, poorly fitted or top-dose-only effect, or effect the other way; inactive means flat fitted curve, though single readings scatter.

system: OV90; assay: Primary qHTS to identify gynecologic anti-cancer compounds using libraries of approved drugs and bioactive compounds (AID 1345084); settings: Gynecologic cancer cell panel viability, ATPlite luminescence, 48 h; series mostly up to 57.5 µM; activity change, negative = cytotoxicity: at the top concentration; further: nearly all actives have a fitted effect of over 55% in size
Method in brief: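 Cells, 1,000 per well, were allowed to settle for 16 h at 37 C before compound addition. Five concentrations were tested for 48 h, and viability was read by ATPlite luminescence after 15 min at room temperature.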
On the % scale 0 is the no-effect control and ±100 the full control effect.

Point of comparison: O=C(/C=C/c1ccc(O)cc1)OCC1=CC2OC(=O)C3=CO[C@@H](O[C@@H]4O[C@H](CO)[C@@H](O)[C@H](O)[C@H]4O)[C@H]1[C@@H]32 (some centres undefined), “activity change, negative = cytotoxicity” value 4.84% [at 25.3 µM]. Against it:
- CC1(C)C(=O)N2c3ccccc3[C@]3(CC(n4cnc5ccccc5c4=O)C(=O)O3)[C@H]2N1O (some centres undefined) — lower, -10.3% [at 25.3 µM]
- CC(=O)OC[C@@]12[C@@H](OC(C)=O)C[C@@H](C)[C@](C)([C@@H]3C[C@H]4C=CO[C@H]4O3)[C@H]1CCC[C@]21CO1 — lower, 4.2% [at 25.3 µM]
- COC1CC(=O)C23C(=O)NC(CC(C)C)C2C(C)C(C)=CC3/C=C(\C)CCC1O (centres undefined) — lower, -2.42% [at 25.3 µM]
- COC(=O)[C@]12C(=O)C(C)=C(O)[C@@]1(C)C(C)=CC1[C@@]34CC[C@@H](OC(C)=O)C(C)(C)C3[C@H](C[C@]12C)OC4=O (some centres undefined) — lower, 3.67% [at 25.3 µM]
- NC(=O)[C@H]1CCCCc2c1[nH]c1ccc(Cl)cc21 — higher, 7.16% [at 25.3 µM]
- C[C@@H]1CC[C@]2(C(=O)O)CC[C@]3(C(=O)O)C(=CCC4[C@@]5(C)CC[C@H](O[C@@H]6O[C@@H](C)[C@H](O[C@@H]7O[C@H](CO)[C@@H](O)[C@H](O)[C@H]7O)[C@@H](O)[C@H]6O)C(C)(C)C5CC[C@]43C)C2[C@H]1C (some centres undefined) — lower, 0.433% [at 25.3 µM]
- COC1C2=C(COC2=O)C2(C)CCCC(C)(CO)C2C1OC(=O)c1ccccc1 (centres undefined) — higher, 6.97% [at 25.3 µM]
- O=C(O[C@@H]1O[C@H](CO)[C@@H](O)[C@H](O)[C@H]1O)c1c(O)cc(O)cc1/C=C/c1ccccc1 — lower, -0.0304% [at 25.3 µM]
- COc1cc(C(=O)OC[C@H]2O[C@H](O[C@@]3(CO)O[C@@H](CO)[C@H](O)[C@H]3O)[C@H](O)[C@@H](O)[C@@H]2O)ccc1O — lower, -7.02% [at 25.3 µM]

Point of comparison: COc1ccc2c3c1O[C@H]1C[C@@H](O)C=C[C@@]31CCN(C)C2, “activity change, negative = cytotoxicity” value 7.95%. Against it:
- CC(=O)c1c(O)cc2cccc3c2c1CC(C)(O)O3 (centres undefined) — lower, -0.537%
- C/C=C/C=C/C(CC(=O)O)Nc1ccc(C=O)cc1 (centres undefined) — lower, 0.662%
- C#Cc1cnc2[nH]c(=O)n(C(CC)CC)c2n1 — higher, 15.4%
- N[C@@H](CC(=O)N1CCn2c(nnc2C(F)(F)F)C1)Cc1[nH]nc2c(F)c(F)ccc12 — lower, 4.1%
- CC1CC(O)CC(C)(C)C1(O)CCO (centres undefined) — lower, -4.71%
- C(#Cc1cccc(CN2CCOCC2)c1)CCN1CCCCC1 — lower, -17.1%
- N#Cc1ccnc(N2C(=O)CC[C@H]2C(=O)N(c2cncc(F)c2)[C@H](C(=O)NC2CC(F)(F)C2)c2ccccc2Cl)c1 — higher, 15.3%
- O=C(c1ccccn1)c1cnn2c(-c3ccncc3)ccnc12 — higher, 8.75%
- Nc1ncnc2c1ncn2[C@H]1CCCO1 — higher, 12.8%
- Clc1ccc2c(c1)C1=NCCN1c1c(-c3noc(C4CC4)n3)ncn1-2 — lower, 7.29%
- CCOC(=O)Nc1nc2ccccc2[nH]1 — higher, 8.96%
- CC1CCCC2OC2C(=O)c2c(O)cc(O)cc2CC(=O)O1 (centres undefined) — lower, -13.1%
- Cc1c(N2C(=O)c3ccc(C(=O)O)cc3C2=O)c(=O)n(-c2ccccc2)n1C — lower, 2.01%
- C=C1CC/C=C(/CO)C(=O)C[C@@H]2[C@@H]1CC2(C)C — lower, 5.28%

Point of comparison: C/C=C(\C)C(=O)O[C@@H](C)[C@H]1CC[C@]2(O)C3CCC4C[C@@H](OC5CC(OC)C(OC6CC(OC)C(OC7CC(OC)C(OC8OC(C)C(OC9OC(CO)C(O)C(O)C9O)C(OC)C8O)C(C)O7)C(C)O6)C(C)O5)CC[C@]4(C)C3[C@H](O)[C@@H](O)[C@]12C (some centres undefined), activity change, negative = cytotoxicity 15.4% [at 6.55 µM]. Against it:
- C=CC(C)(O)CC/C=C(/C)C(=O)OC1C(OC2OCC(OC3OC(CO)C(O)C(O)C3O)C(OC3OCC(O)C(OC4OC(C)C(O)C(O)C4O)C3O)C2O)COC(OC(=O)C23CCC(C)(C)CC2C2=CCC4C5(C)CCC(OC6OC(CO)C(OC7OC(CO)C(O)C(OC8OCC(O)C(O)C8O)C7O)C(O)C6O)C(C)(C)C5CCC4(C)C2(C)CC3O)C1O (centres undefined) — lower, -1.5% [at 6.55 µM]
- C=CC(C)(O)CC/C=C(\C)C(=O)OC1CC2(C(=O)O)CCC3(C)C(=CCC4C5(C)CCC(OC6OC(COC7OCC(O)C(O)C7O)C(O)C(OC7OCC(O)C(O)C7O)C6OC6OC(CO)C(O)C(O)C6OC6OCC(O)C(O)C6O)C(C)(C)C5CCC43C)C2CC1(C)C (centres undefined) — lower, 0.467% [at 6.55 µM]
- CC1OC(OC2C(CO)OC(OCC3OC(OC(=O)C45CCC(C)(C)CC4C4=CCC6C7(C)CCC(OC8OC(C(=O)O)C(O)C(OC9OC(CO)C(O)C(O)C9O)C8O)C(C)(C)C7CCC6(C)C4(C)CC5)C(O)C(O)C3O)C(O)C2O)C(O)C(O)C1O (centres undefined) — lower, 0.685% [at 6.55 µM]

Point of comparison: CC(=O)C1CCC2(C)C3=C(CCC12C)C1(C)CCC(=O)C(C)(C)C1CC3 (centres undefined), “activity change, negative = cytotoxicity” value -0.89% [at 38.5 µM]. Against it:
- C=C1CC[C@H]2[C@@](C)(CCC(O)[C@@]2(C)CO)[C@@H]1C/C=C(/C(=O)O)C(O)CO (some centres undefined) — higher, 1.83% [at 38.5 µM]
- COc1cc(C[C@H]2COC(=O)[C@@H]2Cc2ccc(O)c(OC)c2)ccc1O — higher, 13.1% [at 38.5 µM]
- CC(=O)c1c(C)cc(O)cc1O[C@@H]1O[C@H](CO)[C@@H](O)[C@H](O)[C@H]1O — higher, 4.59% [at 38.5 µM]
- CC(C)CNC(=O)/C=C/CCCCc1ccc2c(c1)OCO2 — higher, 7.65% [at 38.5 µM]
- C=CC1(C)CC(O)C2(CCC3C(C)(C(=O)O)CCCC3(C)C2=O)C1 (centres undefined) — higher, 2.82% [at 38.5 µM]
- CC1CCC2C(C)(C)C(O)CCC2(C)C12Cc1c(O)cc3c(c1O2)C(N)=NC3 (centres undefined) — higher, 7.79% [at 38.5 µM]

Point of comparison: CC1(C)CCC2(C(=O)OC3OC(COC4OC(CO)C(O)C(O)C4O)C(O)C(O)C3O)CCC3(C)C(=CCC4C5(C)CCC(O)C(C)(C(=O)O)C5CCC43C)C2C1O (centres undefined), activity change, negative = cytotoxicity 0.278% [at 11.6 µM]. Against it:
- C[C@@H]1O[C@@H](O[C@H]2[C@H](O)[C@@H](C(=O)O)O[C@@H](O[C@H]3CC[C@@]4(C)C(CC[C@]5(C)C4CC=C4C6CC(C)(C)CC[C@]6(C(=O)O)CC[C@]45C)C3(C)C)[C@@H]2O[C@@H]2O[C@H](CO)[C@@H](O)[C@H](O)[C@H]2O)[C@H](O)[C@H](O)[C@H]1O (some centres undefined) — lower, -2.55% [at 11.6 µM]
- O=C(OCc1cccc(O)c1O[C@@H]1O[C@H](CO)[C@@H](O)[C@H](O)[C@H]1O)C1(O)C(=O)C2C=CC1C1C=CC(=O)C(O)(C(=O)OCc3cccc(O)c3O[C@@H]3O[C@H](CO)[C@@H](O)[C@H](O)[C@H]3O)C21 (some centres undefined) — lower, -13.1% [at 11.6 µM]
